This passage reports Potency results from PubChem BioAssay (NCATS).

Values joined by “and” are separate entries in the source; they are usually repeats but may differ in a detail not shown here. Identical values can stand only once. Records with an inconclusive call do not appear. More than one record can exist for a structure, and the calls need not agree. Active and inactive are the calls of the source. Unless noted, calls follow the shape of the dose curve; as a rule, active = well fitted curve in the direction sought with a large enough effect; inconclusive = small, poorly fitted or top-dose-only effect, or another doubt; inactive = no such curve, though single readings can be large; an effect the other way counts as inactive or inconclusive.

For one experiment, the target named is Papain (Carica papaya) (UniProt P00784). Put plainly: Primary qHTS assay for inhibitors of the protease papain (AID 1645873).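 Also: papain turnover of Z-FR-AMC read as the AMC fluorescence gain over 10 min.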 Also: potency is read from the fitted curve at half-maximal effect. To be noted: papain Z-FR-AMC cleavage, AMC fluorescence; series mostly up to 49.8 µM.
Experiment [1] in a line: Primary qHTS for inhibitors of nuclear receptor binding SET domain protein 2 (NSD2) in an isogenic RCH-ACV NSD2 p.E1099K mutant (9B) (AID 1645876). Also: nearly all actives have a fitted effect of over 70% in size. Also: potency is read from the fitted curve at half-maximal effect. Particulars: RCH-ACV NSD2 E1099K (9B) viability, CellTiter-Glo, 72 h; series mostly up to 44.9 µM. Background: qHTS replaces the single test concentration by a dilution series.
The nature of experiment [2]: Primary qHTS for inhibitors of nuclear receptor binding SET domain protein 2 (NSD2) in an RCH-ACV wild type WT cells (2C) (AID 1645877). Also: nearly all actives have a fitted effect of over 70% in size. Also: potency is read from the fitted curve at half-maximal effect. Particulars: RCH-ACV (leukaemia line) NSD2 WT (2C) viability, CellTiter-Glo, 72 h; series mostly up to 44.9 µM.
Experiment [3] addresses Cytochrome P450 2D6 (Homo sapiens) (UniProt P10635). The experiment can be described thus: Cytochrome P450 family 2 subfamily D member 6 (CYP2D6) small molecule antagonists: luciferase biochemical (cell-free) qHTS assay (AID 1645840; active = well fitted curve in the direction sought with a large enough effect in the repeat runs; an effect the other way counts as inactive or inconclusive; also: nearly all actives have a fitted effect of over 55% in size; also: potency is read from the fitted curve at half-maximal effect). Particulars: P450-Glo CYP2D6 enzyme, luciferin luminescence, 1 h; series mostly up to 57.4 µM. In short, it runs like this: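 P450-Glo CYP2D6 system: proluciferin substrate converted by enzyme to luciferin, read by luminescence proportional to activity. Enzyme-substrate mix with compound 10 min at room temperature, then NADPH regeneration 1 h before detection reagent.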

Experiment [4] addresses Cytochrome P450 2C9 (Homo sapiens) (UniProt P11712). Put plainly: Cytochrome P450 family 2 subfamily C member 9 (CYP2C9) small molecule antagonists: luciferase biochemical (cell-free) qHTS assay (AID 1645842; active = well fitted curve in the direction sought with a large enough effect in the repeat runs; an effect the other way counts as inactive or inconclusive; also: nearly all actives have a fitted effect of over 55% in size; also: potency is read from the fitted curve at half-maximal effect). To be noted: P450-Glo CYP2C9 enzyme assay, luciferin luminescence; series mostly up to 57.4 µM. A digest of the protocol: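 P450-Glo CYP2C9 system: proluciferin substrate with enzyme in mix containing 0.4% BSA, 10 min at room temperature, then NADPH regeneration solution added and incubated 1 h at 37C. Detection reagent stopped reaction; luminescence read after 20 min as RLU.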

Experiment [5] can be described thus: A High-Content qHTS Against Drug Library for the Identification of Small Molecules that Inhibit DYT1 Early Onset Primary Dystonia-Associated Cell Pathology (AID 1645839; calls by dose curve). To be noted: HEK293 Flp-In EGFP-delE TorsinA, punctate imaging, 48 h; series mostly up to 46.1 µM. In short, it runs like this:
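Cells were seeded and left for 24 h, then dosed with compound alongside tetracycline induction of mutant EGFP-TorsinA. They were incubated for 48 h, fixed in 4% paraformaldehyde, permeabilized and imaged for mislocalization (%pathology) and cell count.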

Chain of Cytochrome P450 2D6 (Homo sapiens) (P10635 whole entry, looked up): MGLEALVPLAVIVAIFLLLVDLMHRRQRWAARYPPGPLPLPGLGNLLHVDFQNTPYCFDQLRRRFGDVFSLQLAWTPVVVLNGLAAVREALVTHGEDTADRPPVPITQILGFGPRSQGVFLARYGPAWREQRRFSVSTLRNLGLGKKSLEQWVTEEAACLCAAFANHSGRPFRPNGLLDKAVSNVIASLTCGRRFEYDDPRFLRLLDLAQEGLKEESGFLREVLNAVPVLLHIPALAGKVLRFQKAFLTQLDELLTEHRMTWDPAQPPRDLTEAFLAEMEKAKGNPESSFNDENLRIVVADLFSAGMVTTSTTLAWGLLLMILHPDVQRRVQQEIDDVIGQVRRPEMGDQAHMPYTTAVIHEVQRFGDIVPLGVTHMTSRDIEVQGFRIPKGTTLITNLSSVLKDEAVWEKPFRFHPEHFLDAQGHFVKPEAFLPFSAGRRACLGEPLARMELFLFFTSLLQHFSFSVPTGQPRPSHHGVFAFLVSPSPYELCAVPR
Chain of Cytochrome P450 2C9 (Homo sapiens) (P11712 whole entry, looked up): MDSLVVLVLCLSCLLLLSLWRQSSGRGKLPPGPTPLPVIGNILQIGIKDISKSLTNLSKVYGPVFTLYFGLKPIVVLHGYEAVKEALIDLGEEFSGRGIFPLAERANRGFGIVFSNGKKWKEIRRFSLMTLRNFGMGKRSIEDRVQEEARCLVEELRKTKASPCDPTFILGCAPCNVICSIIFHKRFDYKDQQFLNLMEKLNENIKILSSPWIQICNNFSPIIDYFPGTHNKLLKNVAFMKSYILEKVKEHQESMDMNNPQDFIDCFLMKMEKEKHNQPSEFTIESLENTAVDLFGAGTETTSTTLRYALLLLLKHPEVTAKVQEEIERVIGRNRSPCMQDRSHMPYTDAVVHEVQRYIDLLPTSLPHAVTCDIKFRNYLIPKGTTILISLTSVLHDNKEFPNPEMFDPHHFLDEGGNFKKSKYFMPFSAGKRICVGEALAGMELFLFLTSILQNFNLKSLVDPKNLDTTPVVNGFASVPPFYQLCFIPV
Chain of Papain (Carica papaya) (P00784 whole entry, looked up, the tested form may be a part): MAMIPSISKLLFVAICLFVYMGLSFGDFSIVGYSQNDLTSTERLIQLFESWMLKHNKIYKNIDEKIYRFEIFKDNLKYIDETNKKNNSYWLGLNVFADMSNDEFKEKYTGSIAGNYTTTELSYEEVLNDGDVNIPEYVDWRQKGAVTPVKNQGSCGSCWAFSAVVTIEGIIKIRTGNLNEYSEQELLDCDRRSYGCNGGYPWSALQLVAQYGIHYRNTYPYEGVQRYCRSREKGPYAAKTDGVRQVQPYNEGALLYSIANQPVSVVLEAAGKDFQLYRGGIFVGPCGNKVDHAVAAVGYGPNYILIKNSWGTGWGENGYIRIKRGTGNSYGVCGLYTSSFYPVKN

For the compound `CN(C)CCCN1c2ccccc2Sc2ccc(Cl)cc21`, in the experiment with Papain (Carica papaya), the Potency entry was “inactive”. Also, the Potency in experiment [1] is 15 µM (active); in experiment [2], 13.3 µM (active).

Take `CC(CN(C)C)CN1c2ccccc2CCc2ccccc21` (centres undefined): in experiment [3], the Potency was 2.88 µM (active). The Potency entry (in experiment [4]; in the experiment with Papain (Carica papaya)) was “inactive” throughout.

As to `CC(=O)c1ccc2c(c1)N(CCCN(C)C)c1ccccc1S2`, in experiment [3], the Potency was 0.436 µM (active). Moreover, the Potency result (in experiment [4]; in the experiment with Papain (Carica papaya)) was “inactive” each time.

On to `CC1=C(/C=C/C(C)=C/C=C/C(C)=C/C(=O)O)C(C)(C)CCC1`, for which the Potency result (in experiment [3]; with Papain (Carica papaya)) was “inactive” throughout. Moreover, the Potency in experiment [1] was 21.1 µM (active).

On to `NC(=O)NNc1ccccc1`, for which the Potency result in experiment [1] and in experiment [2] was “inactive” throughout.

In the case of `CN1CCCCC1CCN1c2ccccc2Sc2ccc(S(C)=O)cc21` (centres undefined), the Potency in experiment [3] was 0.0219 µM (active). Moreover, in experiment [4], the Potency result is “inactive”.

As to `CC(C)(C)[C@]1(O)CCN2C[C@H]3c4ccccc4CCc4cccc(c43)[C@@H]2C1`, the Potency result with Papain (Carica papaya) was “inactive and 15.8 µM (active)”.

`NC1[C@H]2CN(c3nc4c(cc3F)c(=O)c(C(=O)O)cn4-c3ccc(F)cc3F)C[C@@H]12` (some centres undefined): the Potency result in experiment [3] and in experiment [4] was “inactive” throughout. For the same compound, in experiment [1], the Potency was 2.99 µM (active).

Consider `CC(C)(C)c1onc(OCP(=O)(O)O)c1CC(N)C(=O)O` (centres undefined), for which the Potency result with Papain (Carica papaya) was “inactive”.

As to `CN(C)CCCN1c2ccccc2CCc2ccccc21`, the Potency entry in experiment [4] was “inactive”.

For the compound `N=c1c[n+](N2CCOCC2)[n-]o1`, in the experiment with Papain (Carica papaya), the Potency entry is “inactive”.

With `CCOC(=O)c1ccc(O)cc1`, the Potency entry in experiment [5], in experiment [1] and in experiment [2] was “inactive” in each case.

Regarding `CN1CCN(C2Cc3ccccc3Sc3ccc(Cl)cc32)CC1` (centres undefined), the Potency is 0.121 µM (active) in experiment [3] and 8.49 µM (active) in experiment [4]. In addition, the Potency result with Papain (Carica papaya) was “inactive”.
